# Compound activity: PubChem BioAssay, National Center for Advancing Translational Sciences (NCATS)
# A selection: hits, their analogues and other compounds. The true share with any hit is near 15%.
# VP16 counter: VP16 counterscreen qHTS for inhibitors of ROR gamma transcriptional activity | Drosophila S2 Gal4-VP16 UAS-luciferase, luminescence, 20 h | Potency, µM (series often up to 53.6 µM), for inactives: at the highest dose activity, negative = inhibition, usual class: inhibitors | 310,000 compounds, 3.5% hits | AID 2546, 2010;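 further: Gal4-VP16 expression switched on by copper sulfate through the metallothionein promoter; nearly all actives have a fitted effect of over 50% in size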
# 12-LOX inh: Primary qHTS assay for inhibitors of human arachidonate 12S-lipoxygenase (ALOX12): Round 2. Polyunsaturated fatty acid lipoxygenase ALOX12 (Homo sapiens), P18054. purified 12hLO, xylenol orange hydroperoxide absorbance. Potency, µM (top dose mostly 108 µM), for the others: at the highest dose activity change, negative = inhibition, most hits filed as inhibitors. 580,000 compounds, 1.1% hits. AID 1671190, 2021
#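 Purified human 12hLO at 150 nM in 25 mM Hepes, 0.01% Triton X-100, pH 7.0, preincubated 15 min at room temperature with compound. Reaction started with 40 uM arachidonic acid, 30 min at room temperature. Hydroperoxide measured by Fe-xylenol orange, 573/405 nm absorbance ratio.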
# RORg inh: qHTS for inhibitors of ROR gamma transcriptional activity; Nuclear receptor ROR-gamma (Mus musculus), P51450; 310,000 compounds, 5.4% hits; Potency, µM (titrated, usually from 53.6 µM), inactives show top-dose activity change, negative = inhibition, hits mostly inhibitors; Drosophila S2 Gal4-RORgamma UAS-luciferase reporter, 20 h; further: nearly all actives have a fitted effect of over 60% in size
# Target sequence (P51450 whole entry, looked up, the tested form may be a part): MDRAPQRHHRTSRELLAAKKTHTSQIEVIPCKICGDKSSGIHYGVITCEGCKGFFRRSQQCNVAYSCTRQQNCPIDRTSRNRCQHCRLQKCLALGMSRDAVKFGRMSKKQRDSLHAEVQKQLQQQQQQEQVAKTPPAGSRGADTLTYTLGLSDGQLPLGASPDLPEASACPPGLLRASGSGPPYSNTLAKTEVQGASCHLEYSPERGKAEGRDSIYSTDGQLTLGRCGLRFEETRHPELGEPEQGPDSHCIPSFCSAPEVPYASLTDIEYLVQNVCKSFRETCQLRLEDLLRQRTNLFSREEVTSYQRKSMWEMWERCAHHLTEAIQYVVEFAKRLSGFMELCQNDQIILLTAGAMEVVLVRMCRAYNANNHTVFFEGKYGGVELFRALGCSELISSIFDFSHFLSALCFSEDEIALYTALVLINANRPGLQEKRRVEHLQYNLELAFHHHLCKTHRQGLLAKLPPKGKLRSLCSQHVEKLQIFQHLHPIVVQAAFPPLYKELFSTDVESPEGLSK
#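 Schneider cells (Drosophila), stable Gal4 DBD–ROR gamma + UAS-luc; 1 hr cmpd preincubation; Cu2+ induction 700 uM final; 20 hr ambient; luminescence.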
# DT40 TDP1 CPT: qHTS for Inhibitors of human tyrosyl-DNA phosphodiesterase 1 (TDP1): qHTS in cells in presence of CPT; 420,000 compounds, 12% hits; Potency, µM (top dose mostly 46.2 µM), for inactives: top-dose activity change, negative = growth inhibition, usual class: inhibitors; chicken DT40 Tdp1-/-;hTDP1 cells + 20 nM CPT, ATP luminescence, 48 h; further: nearly all actives have a fitted effect of over 55% in size
#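 Chicken DT40 Tdp1-/- cells stably complemented with human TDP1 were seeded at 400 cells/well in medium containing 20 nM camptothecin, exposed to pin-transferred compounds, and grown at 37 °C for at least 48 hr. Viability was read as ATP luminescence.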
# ELG1 repair inh: qHTS screen for small molecules that inhibit ELG1-dependent DNA repair in human embryonic kidney (HEK293T) cells expressing luciferase-tagged ELG1; HEK293T ELG1-luciferase reporter, luminescence, 16 h; DNA damage induced by 5-fluorouridine; Potency, µM (titrated, usually from 46.1 µM), for inactives: top-dose activity change, negative = inhibition, actives largely listed as inhibitors; 330,000 compounds, 2.3% hits; AID 504467, 2011; further: nearly all actives have a fitted effect of over 55% in size
#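 5-Fluorouridine DNA damage + compound/DMSO, 2,000 cells/well, 16 h, 37 °C/5% CO2. ONE-Glo, 30 min RT, luminescence. Readout = decrease in reporter signal.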
# TDP1 cell noCPT: qHTS for Inhibitors of human tyrosyl-DNA phosphodiesterase 1 (TDP1): qHTS in cells in absence of CPT; DT40 Tdp1-/- hTDP1 cells, no CPT, ATP luminescence, 48 h; Potency, µM (titrated, usually from 46.2 µM), for inactives: at the highest dose activity change, negative = growth inhibition, most hits filed as inhibitors; 420,000 compounds, 15% hits; further: nearly all actives have a fitted effect of over 55% in size
#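 Cells were dispensed at 400 per well, compounds added by pin tool, plates incubated ≥48 hr at 37 °C, then CellTiter-Glo added for 30 min at room temperature before luminescence reading. Line: DT40 Tdp1-/- complemented with hTDP1; camptothecin omitted.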
# * marks the source's active call; other numbers are inactive results; ? = inconclusive; / = no result shown; [ ] = dose if it differs, or a comment. The call rests on the fitted dose curve; in most records, active means well fitted curve in the direction sought with a large enough effect; inconclusive means small, poorly fitted or top-dose-only effect, or another doubt; inactive means no such curve, though single readings can be large; an effect the other way counts as inactive or inconclusive. On the % scale 0 is the no-effect control and ±100 the full control effect; potency means the concentration at half of the fitted maximal effect.
SMILES,VP16 counter,12-LOX inh,RORg inh,DT40 TDP1 CPT,ELG1 repair inh,TDP1 cell noCPT
O=C(NC(=S)Nc1nc(-c2ccccc2)cs1)c1cccs1,-9.4%,-15.5%,-0.7%,13.3%,?,-5.0%
COCCCNC(=O)c1c(NC(=O)c2nc(S(C)(=O)=O)ncc2Cl)sc2c1CCCC2,/,-11.8%,/,1.03µM*,/,0.731µM*
COc1ccc(NCC(=O)Nc2ccc(C#N)cc2)cc1Cl,-13.0%,?,23.8%,?,25.9µM*,?
COc1cccc(-c2cc3nc(-c4ccccc4)cc(N4CCC5(CC4)OCCO5)n3n2)c1,-6.0%,3.5%[57.4 µM],16.0%,?,?,20.6µM*
CCn1cc(C(=O)O)c(=O)c2cc(F)c(N3CCN(C(=S)NC(=O)c4ccccc4Cl)CC3)cc21,6.6%,13.6%,-30.5%,?,6.0%,?
CCOc1ccc2nc(/N=C/c3c(C)[nH]n(-c4ccc(C)cc4)c3=O)sc2c1,?,-12.9%,?,16.4µM*,?,?
COc1ccc(NC2=Nc3ccccc3N3C2=Nc2c(c(C)nn2-c2ccc(C)cc2)C3c2cccnc2)cc1 (stereo not given),-4.3%,2.2%,2.6%,20.6µM*,7.1%,?
O=C(c1ccc(F)cc1)N1CCCC(CN2CCOCC2)CC1 (stereo not given),/,34.0%,/,/,/,/
COC(=O)CC1Oc2ccc(Cl)cc2-n2cc(-c3ccccc3)nc21 (stereo not given),/,-10.9%,/,20.6µM*,/,13µM*
CCOc1ccccc1/C=C/c1onc(C)c1S(=O)(=O)N1CCC(C(=O)N(CC)CC)CC1,-6.0%,-7.1%,-43.4%,14.6µM*,5.8µM*,16.4µM*
CC(Cc1ccco1)NS(=O)(=O)N1CCOCC1 (stereo not given),/,4.3%,/,/,/,/
COc1ccc(NS(=O)(=O)c2ccc(C(=O)N3CCN(c4ccc(F)cc4)CC3)cc2)cc1,/,175.2%,/,10.3µM*,?,4.61µM*
Cc1cccc(C)c1Nc1nc(N)c(C(=O)c2c(C)[nH]c3ccccc23)s1,/,-24.8%,/,/,/,/
CCOc1ccccc1C(=O)N(C)Cc1cc2cc(OC)ccc2[nH]c1=O,-15.8%,10.3%,20.8%,-18.6%,-21.6%,-23.2%
COc1cccc(-c2nc3nc(C)cc(C)n3c2Nc2ccc3c(c2)OCCO3)c1,/,?,/,?,/,25.9µM*
COCCN(C(=O)c1cccc(N2C(=O)CCC2=O)c1)c1nc(-c2ccc([N+](=O)[O-])cc2)cs1,/,-3.3%,/,?,5.8µM*,20.6µM*
CCCn1c(C)ccc(-c2noc(CCC(=O)Nc3ccc(OCC)cc3)n2)c1=O,/,-19.4%,/,/,/,/
CCOC(=O)C1=C(C)N=c2s/c(=C\c3cc(OC)c(OC)c(OC)c3)c(=O)n2C1/C=C/c1ccccc1 (stereo not given),1.7%,-0.2%,-13.5%,-3.5%,-13.5%,?
CC(C)c1ccc(CN2CCc3ncc(C(=O)NCc4ccccc4)n3CC2)cc1,/,18.2%[176 µM],/,/,/,/
Cc1ccc2c3c1C1(C(=O)N3C(C)(C)CC2C)C(C#N)=C(N)Oc2cc(O)ccc21 (stereo not given),-11.2%,-8.8%,0.9%,-23.2%,-6.8%,0.3%
O=C1NC(c2cccs2)Nc2ccccc21 (stereo not given),16.4%,17.6%,27.3%,5.17µM*,-9.8%,8.2µM*
O=Cc1cccn1-c1ccc(F)cc1F,/,-20.3%,/,/,/,/
O=C(NC[C@H]1OC[C@@H](NC2CCCCC2)[C@@H]1O)c1ccncc1,/,-1.1%[176 µM],/,/,/,/
Cc1[nH]n(-c2ccccc2)c(=O)c1/C=N/N(C)c1ccccc1,?,?,7.94µM*,?,6.9%,?
CC(/C=C\C=C\c1ccccc1)=N\NC(=O)c1cncc(Br)c1,6.31µM*,?,4.47µM*,7.31µM*,?,7.31µM*
CC(=O)Oc1c(C)c(OC(C)=O)c2c(c1C(C)=O)OC1CC(=O)C(C(C)=O)=C(O)C21C (stereo not given),20.7%,28.2µM*,-11.6%,?,-19.4%,?
